# High-throughput results as filed in PubChem.
# KB-3-1 tox: kills parental KB-3-1 adenocarcinoma cells | KB-3-1 viability, CellTiter-Glo ATP luminescence, 72 h | Potency, µM (highest dose often 46.1 µM), hits mostly cytotoxic | 400,000 compounds, 1.4% hits | AID 1347075; note: nearly all actives have a fitted effect of over 60% in size
#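 Multi-concentration cytotoxicity screen in KB-3-1 cells grown in DMEM lacking phenol red with 10% FBS. After 72 h at 37 °C with compound, ATP-dependent luminescence was recorded.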
# SW480 rereplic: induces DNA re-replication in SW480 colon adenocarcinoma cells. SW480 DNA re-replication, Hoechst DNA content imaging, 48 h. Potency, µM (highest dose often 46.1 µM), usual class: activators. 340,000 compounds, 1.8% hits. AID 624297; note: nearly all actives have a fitted effect of over 55% in size
#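 Per well, 250 cells were exposed to pinned compound for 48 hr. Nuclear DNA was visualised with Hoechst (40 min, 37 C) and total object intensity recorded by fluorescence scanning.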
# KB-V1 cytotox: KB-V1 MDR subline cytotoxicity; KB-V1 MDR cells viability, CellTiter-Glo, 72 h; Potency, µM (series often up to 46.1 µM), actives largely listed as cytotoxic; 400,000 compounds, 3.4% hits; AID 1347076; note: nearly all actives have a fitted effect of over 60% in size
#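 KB-V1 MDR subline cells in DMEM (phenol-red free, 10% FBS) exposed to compounds in qHTS concentration series for 72 h at 37 degrees C. Viability read by CellTiter-Glo luminescence; concentration-effect curves fitted after normalization and correction.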
# TSG101-PTAP inh: blocks PTAP/TSG101 interaction to inhibit HIV-1 budding | Q99816 | Fluorescence polarization, FITC-PTAP peptide / Tsg101 binding | Potency, µM (titrated, usually from 115 µM), most hits filed as inhibitors | 340,000 tested, under 10 active; active = well fitted inhibition curve with a large enough effect in the main read-out, with a control signal flat, not every such curve was filed as active; inconclusive = small, poorly fitted or top-dose-only effect, or effect the other way, or a change in a side signal; inactive = no such curve, though single readings can be large or run the other way
# Target sequence (Q99816 whole entry, looked up): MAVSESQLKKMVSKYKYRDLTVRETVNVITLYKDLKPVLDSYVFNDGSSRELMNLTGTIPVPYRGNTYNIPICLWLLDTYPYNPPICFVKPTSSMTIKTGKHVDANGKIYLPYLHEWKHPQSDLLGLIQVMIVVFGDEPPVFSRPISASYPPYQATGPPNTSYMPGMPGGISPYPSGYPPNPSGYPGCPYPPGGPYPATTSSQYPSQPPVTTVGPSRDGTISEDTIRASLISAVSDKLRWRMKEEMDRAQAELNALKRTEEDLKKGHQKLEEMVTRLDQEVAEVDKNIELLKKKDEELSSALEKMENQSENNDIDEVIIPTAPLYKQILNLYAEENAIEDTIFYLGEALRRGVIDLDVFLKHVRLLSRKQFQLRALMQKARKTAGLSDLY
#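 Compounds were pin-transferred onto Tsg101 binding domain (10 uM final) in HEPES pH 7.5 buffer, then FITC-PTAP peptide was added at 50 nM final. After 20 min at RT, polarization reported peptide displacement across a qHTS concentration series.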
# RGS4 inh: blocks human RGS4-accelerated GTP hydrolysis | P49798 | Transcreener GDP fluorescence polarization, RGS4-accelerated GTP hydrolysis | Potency, µM (top dose mostly 114 µM), most hits filed as inhibitors | 390,000 compounds, 0.039% hits | AID 504845; note: nearly all actives have a fitted effect of over 75% in size
# Target sequence (P49798 whole entry, looked up): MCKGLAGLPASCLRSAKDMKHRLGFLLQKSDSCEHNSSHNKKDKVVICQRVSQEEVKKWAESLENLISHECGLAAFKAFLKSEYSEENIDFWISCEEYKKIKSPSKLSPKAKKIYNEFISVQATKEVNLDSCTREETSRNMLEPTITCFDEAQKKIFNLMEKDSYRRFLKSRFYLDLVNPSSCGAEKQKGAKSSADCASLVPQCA
#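 MLSMR compounds (23 nl, pin-transferred) preincubated 10 min at room temperature with a 500nM (2x) first reagent, then RGS4 at 900nM (2x) plus Transcreener GDP mix added; fluorescence polarization (620/688 nm) read before and after 90 min at 30 °C.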
# MCF10A rerep: induces DNA re-replication in MCF 10a normal breast cells | Potency, µM (top dose mostly 46.1 µM), actives largely listed as activators | MCF 10A DNA re-replication, Hoechst nuclear intensity, 48 h | 350,000 compounds, 2.9% hits | AID 624296; note: nearly all actives have a fitted effect of over 50% in size
# Hits are given with their value; 0 = inactive; ? = inconclusive; - = no result shown; [ ] = remark or other dose. A selection: hits, their analogues and other compounds. The true share with any hit is near 6.6%. Unless noted, calls come from the whole dose curve; as a rule, active = well fitted curve in the direction sought with a large enough effect; inconclusive = small, poorly fitted or top-dose-only effect, or another doubt; inactive = no such curve, though single readings can be large; an effect the other way counts as inactive or inconclusive.
SMILES,KB-3-1 tox,SW480 rereplic,KB-V1 cytotox,TSG101-PTAP inh,RGS4 inh,MCF10A rerep
O=C(COC(=O)/C=C/c1cccc(C(F)(F)F)c1)NCc1ccco1,0,0,0,0,0,0
COc1cc(CNC(C)(C)CO)cc(Br)c1OCc1ccccc1,0,0,0,0,0,0
COc1cc(C(=O)OCC(=O)N2CCN(S(=O)(=O)c3ccc(C)cc3C)CC2)c([N+](=O)[O-])cc1OC,0,0,9.2µM,0,0,0
Cc1ccc(C(=O)c2sc(Nc3ccccc3F)c(S(=O)(=O)c3ccccc3)c2N)c(C)c1,0,-,0,-,0,-
Cc1cccc(-c2nc(C)c(CCNC(=O)C(=O)Nc3ccc(C)c(C)c3)s2)c1,0,-,0,-,0,-
O=C(C1CCCN(S(=O)(=O)c2cccnc2)C1)N1CCN(c2ccccn2)CC1 (configuration not stated),0,0,0,0,0,0
CSc1nc2ccccc2cc1/C=C(\C#N)c1ccc(Cl)c(Cl)c1,0,?,0,0,0,7.31µM
COc1ccc(N2CCN(C3CC(=O)N(Cc4ccccc4)C3=O)CC2)cc1 (configuration not stated),0,0,0,0,0,0
O=C(c1ccc(-c2ccc([N+](=O)[O-])cc2)o1)N1CCCCCCC1,?,0,0,0,?,11.6µM
C=CCn1c(SCC(=O)Nc2ccccc2C)nc2sc(C)c(C)c2c1=O,0,?,?,0,0,?
c1ccc(CNc2ncnc3c2cnn3-c2ccccc2)cc1,5.17µM,13µM,2.59µM,0,0,9.2µM
COc1ccc(S(=O)(=O)N2CCOC23CCN(S(=O)(=O)c2ccccc2)CC3)cc1,0,7.3µM,0,0,0,0
COc1cccc(CN2CCC2(C)C(=O)Nc2cccc(Oc3ccccc3)c2)c1F (configuration not stated),?,-,7.31µM,-,-,-
Cc1ccc(-c2cc3nn(-c4ccccc4)c(N)c3c(=O)o2)cc1,20.6µM,?,16.4µM,0,0,0
Cc1ccc(C)c(N2CCN(S(=O)(=O)c3cc(C(=O)Nc4ccc(Oc5ccccc5)cc4)ccc3F)CC2)c1,-,-,-,-,0,-
COc1ccc(C(CNC(=O)c2cccc(N(C)C)c2)N2CCCC2)cc1 (configuration not stated),0,?,0,0,0,0[0.0737 µM]
Cn1c(=NC(=O)c2cccc([N+](=O)[O-])c2)sc2ccccc21,0,0,0,0,0,0
COc1ccc(OC)c(C2CC(c3c(-c4ccccc4)c4cc(Cl)ccc4[nH]c3=O)=NN2S(C)(=O)=O)c1 (configuration not stated),0,?,0,0,0,7.31µM
CCC1CCc2nc3sc(C(=O)Nc4ccc(C)cc4C)c(N)c3cc2C1 (configuration not stated),0,-,?,-,?,-
CCCCCCCCCCCCCCCC[N+](C)(C)Cc1ccc(F)cc1,?,?,0,0,0,15µM
Cc1[nH]n(-c2ccccc2)c(=O)c1/C=N/NC(=O)c1cccc(F)c1,?,?,?,0,0,0
COc1cccc(CC(=O)Nc2sc3c(c2C(N)=O)CCCC3)c1,0,0,?,0,0,0
COc1ccc2c(c1)CC/C(=C\Nc1ccc3c(c1)OCO3)C2=O,0,0,0,0,0,0
S=C(Nc1ccc(Cl)cc1Cl)Nc1ccccc1Oc1ccccc1,0,0,0,0,0,?
CCN(CC)c1ccc2c(C)c(CN3CCOCC3)c(=O)oc2c1,0,21µM,0,0,0,5.8µM
SMILES,KB-3-1 tox,SW480 rereplic,KB-V1 cytotox,TSG101-PTAP inh,RGS4 inh,MCF10A rerep
N#CCCN1CCN(Cc2cc(-c3ccccc3)ccc2O)CC1,0,0,20.6µM,0,0,?
Cc1ccc(Cl)cc1NC(=S)N/N=C/c1cccc2ccccc12,5.8µM,8.2µM,2.1µM,0,0,8.2µM
Cc1ccc(-n2c(SCC(=O)Nc3cccc(S(N)(=O)=O)c3)nc3ccccc32)cc1,15µM,0,0,0,0,16µM
COC(=O)CCN(Cc1ccco1)S(=O)(=O)c1ccc(F)cc1Br,-,-,-,-,0,-
C(=N\N1CCOCC1)/c1nc(-c2ccccc2)n2ccccc12,0,0,0,0,0,0
COc1ccccc1NC(=O)c1oc2ccccc2c1NC(=O)Cc1cccs1,0,-,0,-,?,-
COc1ccc(-n2nc3c(c2NC(=O)c2ccccc2)CS(=O)(=O)C3)cc1,0,-,0,-,-,-
O=[N+]([O-])c1cc2cccnc2c2ncccc12,0.12µM,15µM,0,0,0,0
CC1(C)Cc2nc3sc4c(SCC(=O)NCc5ccco5)ncnc4c3cc2CO1,4.61µM,3.26µM,?,0,0,3.26µM
Cc1nn(-c2ccccc2)c(Cl)c1/C=C1\SC(=S)N(CCCCCC(=O)O)C1=O,0,0,0,0,0,12µM
On1c(-c2ccc(Cl)cc2)nc2ccccc21,0,0,0,0,?,0
COC(=O)c1ccc2c(c1)C(NC(C)=O)CCc1cc(OC)c(OC)c(OC)c1-2 (configuration not stated),0.15µM,0.092µM,0.82µM,0,0,0.12µM
O=C1N=C(N2CCOCC2)S/C1=C/c1ccc(-c2ccc(F)cc2)o1,0,?,0,0,0,?
O=C(c1cccc(C(F)(F)F)c1)N1CCC(O)(CS(=O)(=O)Cc2ccccc2Cl)CC1,0,0,16.4µM,0,0,0
CC(Nc1ccc(-c2nc(-c3ccccn3)no2)cc1[N+](=O)[O-])c1ccccc1 (configuration not stated),0,-,0,-,0,-
COc1cc([N+](=O)[O-])cc(/C=N/NC(=O)c2ccc(C)nc2)c1O,?,-,?,0,0,14.6µM
COc1cc(C2CC(=O)Nc3cc4c(cc32)OCCO4)cc(OC)c1O (configuration not stated),0,-,0,-,0,-
CC(=O)Nc1nc2cc3c(cc2s1)OCO3,0,0,0,0,0,?
Cc1cccc(-c2nnc(-c3cccc(NC(=O)Cc4cccs4)c3)o2)c1,0,?,21µM,0,0,?
Cc1cccc(Nc2nnc(SCC(=O)Nc3cccnc3Cl)s2)c1,0,0,15µM,0,0,0
CCc1ccc(Nc2ncc3c(n2)CC(c2ccc(OC)cc2)CC3=O)cc1 (configuration not stated),?,21µM,0,0,0,18µM
CCc1ccc(OCCCn2c(CCNC(=O)C3CCCCC3)nc3ccccc32)cc1,0,-,0,-,0,-
